This note sets out measurements from PubChem BioAssay (NCATS).

SMILES strings stand for the structures. Records with an inconclusive call do not appear. A call without a number means that no potency is given here. Activity calls are given as the source filed them. Calls come from the whole dose curve; as a rule, active = well fitted inhibition curve with a large enough effect; inconclusive = small, poorly fitted or top-dose-only effect; inactive = flat fitted curve, though single readings scatter.
Potency is the fitted concentration of half-maximal effect.

Phospholipid hydroperoxide glutathione peroxidase GPX4 (Homo sapiens), sequence (P36969 whole entry, looked up): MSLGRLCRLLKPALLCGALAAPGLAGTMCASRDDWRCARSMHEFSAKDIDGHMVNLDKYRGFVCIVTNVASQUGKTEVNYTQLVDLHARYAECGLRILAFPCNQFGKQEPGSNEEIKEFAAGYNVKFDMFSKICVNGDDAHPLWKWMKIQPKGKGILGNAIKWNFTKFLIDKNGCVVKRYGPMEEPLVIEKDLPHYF

The target of the experiment is Phospholipid hydroperoxide glutathione peroxidase GPX4 (Homo sapiens) (UniProt P36969). The experiment is described as follows: Primary qHTS Assay for Inhibitors of Recombinant Selenoprotein Glutathione Peroxidase 4 (GPX4) (AID 1845192). Note: nearly all actives have a fitted effect of over 65% in size. The note with it: recombinant GPX4, GR-coupled NADPH fluorescence, 15 min; series mostly up to 50 µM. Put shortly:
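GR-coupled assay: recombinant GPX4 preincubated 30 min with compound at room temperature; final 200 nM GPX4, 1 mM GSH, 0.5 mM cumene hydroperoxide, 0.5 mM NADPH, 100 nM GR, 0.01% BSA, pH 7.5 Tris. NADPH fluorescence (340/450 nm) read at 0 and 15 min.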
On the technique in general: Quantitative high-throughput screening tests each substance at several concentrations.
On to `Nc1cc2c(ncn2CCOCP(=O)(O)O)c(=O)[nH]1`, for which the Potency entry is “inactive”.

Take `CP(=O)(O)C1=CCNCC1`: the Potency result was “inactive”.

As for `NC(N)=NOCC[C@H](N)C(=O)O`, the Potency entry was “inactive”.

As to `CC(N)Cc1c[nH]c2ccc(O)cc12` (stereo not drawn), the Potency result is “inactive”.

For the compound `O=C(O)C(Cl)(Cl)Cl`, the Potency entry is “inactive”.

For the compound `C[C@H]1C2Cc3ccc(O)cc3[C@@]1(C)CCN2CC1CC1`, the Potency result is “inactive”.

For `CC1=CC2/C=C(\C)CCC(O)C3OC(C)(C)OC3CC(=O)OC23C(=O)NC(CC(C)C)C3C1C` (stereo not drawn), the Potency result is “inactive”.

`Cc1cc([C@@H]2CCCN2C)on1`: the Potency result is “inactive”.

`COc1ccc2c(c1)C13CCCCC1C(C2)N(C)CC3` (stereo not drawn): the Potency entry was “inactive”.

For the compound `CC(N)[C@H](O)c1ccc(O)c(O)c1` (stereo partly drawn), the Potency result is “inactive”.

Consider `C=CCN1CCC23c4c5ccc(O)c4O[C@H]2C(=O)CC[C@@]3(O)C1C5` (stereo partly drawn), for which the Potency entry is “inactive”.

Consider `CC(=O)OCC1=C(C(=O)O)N2C(=O)[C@@H](NC(=O)CCC[C@@H](N)C(=O)O)[C@H]2SC1`, for which the Potency result was “inactive”.

Take `COc1ccccc1CN[C@H]1C2CCN(CC2)[C@H]1C(c1ccccc1)c1ccccc1`: the Potency entry was “inactive”.

For the compound `CCC1C(C)=NN=C(c2ccc(OC)c(OC)c2)c2cc(OC)c(OC)cc21` (stereo not drawn), the Potency result is “inactive”.

With `Nc1ccc(CCN2CCN(c3cccc(C(F)(F)F)c3)CC2)cc1`, the Potency entry is “inactive”.

On to `ClC1C(Cl)C(Cl)C(Cl)C(Cl)C1Cl` (stereo not drawn), for which the Potency entry was “inactive”.

As to `O=[N+]([O-])c1ccc2nc(N3CCNCC3)ccc2c1`, the Potency result was “inactive”.

Take `CCCCCCC(=O)O[C@H]1CC[C@H]2[C@@H]3CC[C@H]4CC(=O)C=C(C)[C@]4(C)[C@H]3CC[C@]12C`: the Potency was 6.31 µM (active).

Regarding `O=C1/C(=C/c2ccccc2)C[C@@]2(O)[C@H]3Cc4ccc(O)c5c4[C@@]2(CCN3CC2CC2)[C@H]1O5`, the Potency result was “inactive”.

Take `CC12NC(Cc3ccccc31)c1ccccc12` (stereo not drawn): the Potency entry was “inactive”.

For the compound `CCNC1(c2cccs2)CCCCC1=O` (stereo not drawn), the Potency result is “inactive”.

As for `N=C(N)c1ccc(CS(=O)(=O)F)cc1`, the Potency entry was “inactive”.

As to `O=C(OCCN1CCCCC1)C(O)(c1ccccc1)c1ccccc1`, the Potency result is “inactive”.
